# Experimental data taken from PubChem BioAssay (NCATS).
# Records with an inconclusive call do not appear. Activity calls are given as the source filed them. Calls follow the shape of the dose curve; as a rule, active = well fitted curve in the direction sought with a large enough effect; inconclusive = small, poorly fitted or top-dose-only effect, or another doubt; inactive = no such curve, though single readings can be large; an effect the other way counts as inactive or inconclusive.
# Test system: not listed separately
# Assay: Primary fluorescence-based thiol-reactive (MSTI) qHTS assay for identification of artifact compounds. (AID 1845221); also: nearly all actives have a fitted effect of over 65% in size; also: potency is read from the fitted curve at half-maximal effect;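 as to activity change, negative = thiol reactive: thiol-reactive compounds lower the probe fluorescence signal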
# Settings: MSTI thiol-reactivity probe, 1 h; series mostly up to 53.8 µM; activity change, negative = thiol reactive: at the top concentration
# Outline: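 qHTS titration of compound; 4 uM MSTI, PBS pH 7.4, 2% DMSO; 1 h RT, dark; fluorescence 525/598 nm; normalized to Acetyl-MSTI and MSTI; 4-parameter Hill fit.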
SMILES,"activity change, negative = thiol reactive",Potency
CCCCn1ccc(N2CCC(c3ccccc3)CC2)c(Cl)c1=O,12.4% (inactive),
O=C(NNc1ccccc1)c1ccncc1,-15.2% (inactive),
COc1ccccc1NC(=O)Nc1ccc2ccccc2c1,195% (inactive),
CC1OC2OC3C(OCC(O)C3O)OC(=O)C34CCC(C)(C)CC3C3=CCC5C6(C)CC(O)C(OC7OC(CO)C(O)C(O)C7OC7OCC(OC(=O)CC(C)(O)CC(=O)OC1C(OC1OCC(O)C(O)C1O)C2O)C(O)C7O)C(C)(CO)C6CCC5(C)C3(C)CC4O (configuration not stated),565% [at 25.6 µM] (inactive),
COc1cc(O)c(C(=O)CCc2ccc(O)cc2)c(O[C@@H]2O[C@H](CO)[C@@H](O)[C@H](O)[C@H]2O)c1,,9.22 µM (active)
CCOC(=O)c1cnn(-c2ccc(NC(=O)C(Cl)=C(Cl)Cl)cc2)c1C(F)(F)F,80.1% (inactive),
COc1ccc(Cl)cc1[C@@]1(F)C(=O)Nc2cc(C(F)(F)F)ccc21,43.3% (inactive),
CN(CCCNC(=O)c1ccc2nc3c(c(Cl)c2c1)CCCC3)Cc1ccccc1,-5.06% (inactive),
O=C(NCc1ccc(Oc2ccccc2)cc1)c1nc(-c2cc(Br)c(O)c(Br)c2)no1,,0.423 µM (active)
O=C(Nc1ccc(F)cc1)N1CCc2ccccc2C1c1ccc(C(F)(F)F)cc1 (configuration not stated),,0.0474 µM (active)
CC(C)(C)c1ccc(-c2nc3ccccc3[nH]2)cc1,40.5% [at 25.6 µM] (inactive),
C=C(C)C(=O)OC1[C@@H]2C(=C)C(=O)O[C@@H]2C[C@@H](C)[C@@H]2C=CC(=O)[C@@]12C (some centres not stated),-7.05% (inactive),
COc1ccccc1-c1cc(Nc2cccc(CS(N)(=O)=O)c2)ncn1,122% (inactive),
COc1cc2ncnc(Nc3ccc(Oc4ccccc4)cc3)c2cc1OC,38.1% (inactive),
CC1CCC2C(=CCC(O)C2(C)C)C1(C)Cc1c(O)cc(CO)c(C=O)c1O (configuration not stated),0.875% (inactive),
CC1(C)CC23[C@@H]4CC(=O)[C@@H]2COC(=O)[C@@H]3CC[C@H]41,8.98% (inactive),
CCN1CCN(Cc2ccc(-c3cc4c(NC(C)c5ccccc5)ncnc4[nH]3)cc2)CC1 (configuration not stated),-4.61% (inactive),
CN1CCN(C(=O)c2ccc(Nc3nccc(-c4cccs4)n3)cc2Cl)CC1,91.5% (inactive),
Cn1cnc(-c2nccc3c(=O)[nH]c(OCCCC(F)(F)F)nc23)c1,-6.51% (inactive),
CC(C)[C@@H](C)/C=C/[C@@H](C)[C@H]1CC[C@H]2C3=CC=C4C[C@@H](O)CC[C@]4(C)C3=CC[C@]12C,2% (inactive),
CCN(CCCOc1ccc2c(Nc3cc(CC(=O)Nc4cccc(F)c4)[nH]n3)ncnc2c1)CCOP(=O)(O)O,145% (inactive),
Cc1ccc(C2(COC(=O)C(C)C)CO2)c(OC(=O)C(C)C)c1 (configuration not stated),6.26% (inactive),
Cn1nccc1Nc1nccc(-c2ccn([C@H](CO)c3ccc(Cl)c(F)c3)c(=O)c2)n1,959% (inactive),
COc1cc2ncnc(Oc3cccc(NC(=O)Nc4cc(C(C)(C)C(F)(F)F)on4)c3)c2cc1OC,-13.6% (inactive),
CC1(C)CC[C@]2(C(=O)OC3OC(CO)C(O)C(O)C3O)CC[C@]3(C)C(=CCC4[C@@]5(C)CC[C@H](OC6OC(C(=O)O)C(O)C(O)C6O)C(CO)(CO)C5CC[C@]43C)[C@@H]2C1 (some centres not stated),84.5% [at 11.5 µM] (inactive),
O=[N+]([O-])c1ccc(-[n+]2nc(-c3ccccc3)nn2-c2ccc(I)cc2)cc1,,10.6 µM (active)
Cc1ccc(C(=O)N2CCN(c3ccc([N+](=O)[O-])cc3)CC2)cc1Cl,-1.33% (inactive),
CC(=O)N1c2ccc(-c3ccc(C(=O)O)cc3)cc2C(Nc2ccc(Cl)cc2)CC1C (configuration not stated),109% (inactive),
C=C1/C(=C/C=C2\CCC[C@]3(C)[C@@H]([C@H](C)/C=C/C(=O)C4CC4)CC[C@@H]23)C[C@@H](O)C[C@@H]1O,-4.52% (inactive),

# Test system: Nanoluciferase (engineered Oplophorus gracilirostris luciferase)
# Assay: Primary Nanoluciferase (NLuc) qHTS assay for identification of artifact compounds. (AID 1845222);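 also: NLuc secreted into diluted conditioned medium of S16 cells; 0% = DMSO and -100% = no enzyme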
# Settings: NLuc-conditioned medium, Nano-Glo luminescence, 5 min; series mostly up to 54.1 µM; activity, negative = inhibition: at the top concentration
# Outline: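 NLuc from S16 cell medium (1:55) plus test compounds, 15 min, room temperature. Luminescence after Nano-Glo (1:100) addition, 5 min.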
row,SMILES,"activity, negative = inhibition"
1,CCCCn1ccc(N2CCC(c3ccccc3)CC2)c(Cl)c1=O,-4.76% (inactive)
2,O=C(NNc1ccccc1)c1ccncc1,-0.779% (inactive)
3,COc1ccccc1NC(=O)Nc1ccc2ccccc2c1,-3.32% (inactive)
4,CC1OC2OC3C(OCC(O)C3O)OC(=O)C34CCC(C)(C)CC3C3=CCC5C6(C)CC(O)C(OC7OC(CO)C(O)C(O)C7OC7OCC(OC(=O)CC(C)(O)CC(=O)OC1C(OC1OCC(O)C(O)C1O)C2O)C(O)C7O)C(C)(CO)C6CCC5(C)C3(C)CC4O (configuration not stated),3.2% [at 25.7 µM] (inactive)
5,COc1cc(O)c(C(=O)CCc2ccc(O)cc2)c(O[C@@H]2O[C@H](CO)[C@@H](O)[C@H](O)[C@H]2O)c1,-3.88% [at 25.7 µM] (inactive)
6,CCOC(=O)c1cnn(-c2ccc(NC(=O)C(Cl)=C(Cl)Cl)cc2)c1C(F)(F)F,2.73% (inactive)
7,COc1ccc(Cl)cc1[C@@]1(F)C(=O)Nc2cc(C(F)(F)F)ccc21,1.6% (inactive)
8,CN(CCCNC(=O)c1ccc2nc3c(c(Cl)c2c1)CCCC3)Cc1ccccc1,2% (inactive)
9,Cc1ccc2c(Nc3ccc(Cl)cc3)nccc2c1Nc1ncccc1-c1ncnc2nc[nH]c12,1.92% (inactive)
10,O=C(NCc1ccc(Oc2ccccc2)cc1)c1nc(-c2cc(Br)c(O)c(Br)c2)no1,0% (inactive)
11,O=C(Nc1ccc(F)cc1)N1CCc2ccccc2C1c1ccc(C(F)(F)F)cc1 (configuration not stated),-8.33% (inactive)
12,CC(C)(C)c1ccc(-c2nc3ccccc3[nH]2)cc1,0.946% [at 25.7 µM] (inactive)
13,C=C(C)C(=O)OC1[C@@H]2C(=C)C(=O)O[C@@H]2C[C@@H](C)[C@@H]2C=CC(=O)[C@@]12C (some centres not stated),0% (inactive)
14,COc1ccccc1-c1cc(Nc2cccc(CS(N)(=O)=O)c2)ncn1,-5.85% (inactive)
15,COc1cc2ncnc(Nc3ccc(Oc4ccccc4)cc3)c2cc1OC,2.99% (inactive)
16,CC1CCC2C(=CCC(O)C2(C)C)C1(C)Cc1c(O)cc(CO)c(C=O)c1O (configuration not stated),0% (inactive)
17,CC1(C)CC23[C@@H]4CC(=O)[C@@H]2COC(=O)[C@@H]3CC[C@H]41,2.27% (inactive)

row,SMILES,"activity, negative = inhibition"
1,CCN1CCN(Cc2ccc(-c3cc4c(NC(C)c5ccccc5)ncnc4[nH]3)cc2)CC1 (configuration not stated),-2.03% (inactive)
2,CN1CCN(C(=O)c2ccc(Nc3nccc(-c4cccs4)n3)cc2Cl)CC1,1.84% (inactive)
3,Cn1cnc(-c2nccc3c(=O)[nH]c(OCCCC(F)(F)F)nc23)c1,-1.96% (inactive)
4,CC(C)[C@@H](C)/C=C/[C@@H](C)[C@H]1CC[C@H]2C3=CC=C4C[C@@H](O)CC[C@]4(C)C3=CC[C@]12C,-3.19% (inactive)
5,OCC(Cc1ccccc1)Nc1nc(Oc2ccc3c(c2)CCC3)nc2c1ncn2Cc1ccc(-c2ccccc2)cc1 (configuration not stated),1.54% (inactive)
6,O=C1c2c(O[C@@H]3O[C@H](CO)[C@@H](O)[C@H](O)[C@H]3O)cc(O)cc2OC1(O)Cc1ccc(O)cc1 (some centres not stated),1.73% [at 25.7 µM] (inactive)
7,CCCCn1c(-c2ccccc2)nc(-c2ccccc2)c1CN(Cc1ccc2c(c1)OCO2)Cc1ccc2c(c1)OCO2,-3.85% (inactive)
8,Cc1ccc(C2(COC(=O)C(C)C)CO2)c(OC(=O)C(C)C)c1 (configuration not stated),-9.9% (inactive)
9,CCC(C)n1cc(C)c2c(C(=O)NCc3c(C)cc(C)[nH]c3=O)cc(-c3ccc(N4CCNCC4)nc3)cc21 (configuration not stated),2.81% (inactive)
10,COc1cc2ncnc(Oc3cccc(NC(=O)Nc4cc(C(C)(C)C(F)(F)F)on4)c3)c2cc1OC,0% (inactive)
11,CC1(C)CC[C@]2(C(=O)OC3OC(CO)C(O)C(O)C3O)CC[C@]3(C)C(=CCC4[C@@]5(C)CC[C@H](OC6OC(C(=O)O)C(O)C(O)C6O)C(CO)(CO)C5CC[C@]43C)[C@@H]2C1 (some centres not stated),-2.38% [at 11.6 µM] (inactive)
12,Nc1ncnc2c1ncn2[C@@H]1O[C@H](CO)C[C@H]1O,0% (inactive)
13,O=C(NC(NC(=S)Nc1ccc(F)c([N+](=O)[O-])c1)C(Cl)(Cl)Cl)C(c1ccccc1)c1ccccc1 (configuration not stated),-3.62% [at 25.7 µM] (inactive)
14,Cc1ccc(C(=O)N2CCN(c3ccc([N+](=O)[O-])cc3)CC2)cc1Cl,0.0175% (inactive)
15,CC(=O)N1c2ccc(-c3ccc(C(=O)O)cc3)cc2C(Nc2ccc(Cl)cc2)CC1C (configuration not stated),-4.07% (inactive)
16,C=C1/C(=C/C=C2\CCC[C@]3(C)[C@@H]([C@H](C)/C=C/C(=O)C4CC4)CC[C@@H]23)C[C@@H](O)C[C@@H]1O,-15.8% (inactive)
